Compound activity as filed in PubChem.
Hits are enriched below; roughly 2.7% of the tested compounds scored in any of these assays.
IDE cell activ: human IDE activators in live cells, primary screen, fluorescence polarization, HEK cells, FAbeta-B substrate | Insulin-degrading enzyme (Homo sapiens), P14735 | FAbeta-B cleavage; 0% vehicle, 100% cell-free pure enzyme wells | activation, % at 5.96 µM | actives 0.073% (n = 340,000) | AID 493087, 2011;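 active = activation above the mean of all tested compounds plus 3 SD, set per screening campaign, cut at about 17% in these data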
CHT inh: inhibitors of human choline transporter CHT; actives 0.86% (n = 310,000); AID 488975, 2010; CHT-expressing cells, membrane potential dye, choline response; active compounds read low; B-score at 10 µM;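 active = B-score over 3 SD under the library average, and starting fluorescence ratio not unusually high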;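 also: choline stimulus applied at its EC90 after an EC20 pre-addition; B-score computed on integrated fluorescence ratio after choline addition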
Target sequence (Q9GZV3 whole entry, looked up): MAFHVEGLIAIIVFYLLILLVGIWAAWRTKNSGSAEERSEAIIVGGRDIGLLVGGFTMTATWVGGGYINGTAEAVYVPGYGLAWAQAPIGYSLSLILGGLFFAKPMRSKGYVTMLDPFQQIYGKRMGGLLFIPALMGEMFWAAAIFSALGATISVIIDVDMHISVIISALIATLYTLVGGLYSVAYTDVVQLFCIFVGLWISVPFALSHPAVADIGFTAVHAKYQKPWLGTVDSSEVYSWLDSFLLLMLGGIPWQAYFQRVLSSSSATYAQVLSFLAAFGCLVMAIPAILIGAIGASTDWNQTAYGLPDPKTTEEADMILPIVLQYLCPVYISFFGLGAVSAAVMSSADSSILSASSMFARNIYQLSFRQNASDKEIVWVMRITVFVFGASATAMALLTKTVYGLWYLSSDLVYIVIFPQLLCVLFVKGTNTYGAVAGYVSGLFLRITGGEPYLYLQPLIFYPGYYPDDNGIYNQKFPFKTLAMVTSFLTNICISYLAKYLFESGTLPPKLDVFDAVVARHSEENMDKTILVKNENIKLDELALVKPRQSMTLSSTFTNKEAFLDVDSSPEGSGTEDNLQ
ANO1 block: TMEM16A chloride channel inhibitors, primary screen, cell-based, HTS. Anoctamin-1 (Mus musculus), Q8BHY3. HEK293 TMEM16A/YFP iodide influx fluorescence, ionomycin. normalized B-score (activity score, 25-100; higher = stronger inhibition) at 10 µM. actives 1.2% (n = 310,000);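 active = ratio plate-corrected score three or more library SD toward inhibition, starting fluorescence score within five deviations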;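 also: score derived from kinetic fluorescence span divided by baseline fluorescence per well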
IDE cell inh: human IDE inhibitors in live cells, primary screen, fluorescence polarization, HEK cells, FAbetaB substrate. Insulin-degrading enzyme (Homo sapiens), P14735. FAbetaB cleavage. inhibition, % at 5.59 µM. actives 0.41% (n = 320,000). AID 434962, 2010;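 active = percent inhibition above the average of all tested compounds plus 3 SD, set per screening campaign, cut at about 16% in these data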;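 also: IDE supplied by intact live HEK cells; FP after avidin binding of uncleaved biotin substrate so inhibition keeps polarization high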
TMEM16A act: TMEM16A chloride channel activators or potentiators, primary screen, cell-based, HTS; actives 0.3% (n = 340,000); B-score at 10 µM; AID 623877, 2012; HEK293 TMEM16A/YFP-H148Q/I152L, iodide quench fluorescence; active compounds read low; Anoctamin-1 (Mus musculus), Q8BHY3;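 active = fluorescence-ratio B-score plate-corrected deviation score at least 3 library SD below zero, with starting fluorescence score within 5 deviations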;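 also: channel opened by trigger with iodide after compound preincubation; score built on the fluorescence ratio of max minus min over baseline; more negative score means more quench and so TMEM16A activation or potentiation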
CHT PAM: CHT positive allosteric modulators, primary screen, cell-based, membrane potential dye, choline EC20. B-score at 10 µM. CHT-expressing cells; active compounds read high; LV-AA mutant CHT in HEK293 cells. actives 0.49% (n = 310,000). High affinity choline transporter 1 (Homo sapiens), Q9GZV3;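 active = initial fluorescence not abnormally high and integrated response B-score, plate-corrected, over 3 SD above library mean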
Of the large screens only hits and unclear results are named; the others gave an inactive call.

Cc1no[n+]([O-])c1COc1cccc(/C=C2\N=C(c3ccccc3)OC2=O)c1	none
COc1ccc(/C=C/C(=O)NCc2cn(C)nc2C)cc1COc1ccc(Cl)cc1Br	ANO1 block 100
CC(C)(C)c1ccc(Cn2c(=N)n(CC(O)c3ccco3)c3ccccc32)cc1 (configuration not stated)	CHT inh -6.6
CCN(CC)S(=O)(=O)c1cc(NC(=O)c2ccc3c(c2)NC(=O)C(C)S3)ccc1C (configuration not stated)	none (no result: CHT inh, ANO1 block, CHT PAM)
CCN(CC(=O)Nc1ccc(NC(C)=O)cc1)C(=O)c1cc(CN2C(=O)c3ccccc3C2=O)ccc1OC	IDE cell activ 17.9
Cc1cc(C)c(S(=O)(=O)Nc2cccc3nsnc23)c(C)c1	none
CC(C)N(CCCNC(=O)C1CCN(C(=O)c2cc3sccc3n2C)CC1)Cc1ccccc1	none
O=C1/C(=C/c2cccc([N+](=O)[O-])c2)Oc2cc(O)ccc21	none
CCN(CC)c1ccc(/C=N/NC(=O)Cc2cccs2)c(O)c1	none
Fc1ccc(COc2cccc(CNCc3ccncc3)c2)cc1	ANO1 block 25
COc1ccc(Nc2nc(CC(C)=O)ns2)cc1	TMEM16A act -16
CC(C)CCNC(=O)NC(=O)COC(=O)c1cc(S(=O)(=O)N2CCOCC2)ccc1N1CCCCC1	TMEM16A act -12
O=C(CSc1nc2ccc([N+](=O)[O-])cc2[nH]1)NC1CCCCCC1	ANO1 block 100
S=C(S)N1CCCC1	ANO1 block 100
O=c1[nH]c(-[n+]2ccccc2)c(/C=N/NC([S-])=Nc2ccccc2)s1	none
CCN(Cc1ccccc1)C(=O)CN1C(=O)COc2ccc(S(=O)(=O)NC3CCCC3)cc21	none
CCOC(=O)c1nn(-c2ccccc2)c2nnc(Cc3ccc(Cl)cc3)c(=O)n12	none
C=CCN1CN(S(=O)(=O)c2cccc(Cl)c2)c2nc3ccccc3nc21	none
COc1ccc(S(=O)(=O)NCC(c2ccco2)N2CCc3ccccc3C2)cc1 (configuration not stated)	none
COc1ccc(/C=N/N=C2/CC(C)(C)Cc3n[nH]c(=O)cc32)cc1	TMEM16A act -9.1
Cc1c(N2C(=O)/C(=C/c3ccc(N(C)C)cc3)N(C)C2=S)c(=O)n(-c2ccccc2)n1C	TMEM16A act -8 (no result: CHT inh, ANO1 block, IDE cell inh, CHT PAM)
Cc1ccc2nc(N(CCCN(C)C)C(=O)c3ccc(S(=O)(=O)N4CCCCCC4)cc3)sc2c1	CHT inh -5.5
C/C(=N\Nc1ccc([N+](=O)[O-])cc1)c1ccc(C#N)cc1	none
Cc1cccc(Nc2ncnc3c2cnn3Cc2ccccc2)c1	none
COc1ccccc1NC(=O)COC(=O)/C=C/c1ccc(OC)c(OC)c1	none (no result: CHT inh, ANO1 block, CHT PAM)
O=C(CCc1ccccc1)NC1CCS(=O)(=O)C1 (configuration not stated)	none (no result: CHT inh, ANO1 block, IDE cell inh, CHT PAM)
COc1ccc(C(=O)Nc2ccc(S(=O)(=O)Nc3cc(C)nc(C)n3)cc2)cc1OC	TMEM16A act -6.7
Nc1nc(=O)c2ccccc2s1	none (no result: CHT inh, ANO1 block, IDE cell inh, CHT PAM)
O=C(Nc1ccc(N2CCN(C(=O)c3cccs3)CC2)c(Cl)c1)c1ccco1	none
CC(C)CN(C(=O)COC(=O)c1ccc(Br)cc1)c1c(N)n(Cc2ccccc2)c(=O)[nH]c1=O	IDE cell activ 22.0
COc1ccc(C2CC(c3ccccc3)=NN2c2ccc(S(N)(=O)=O)cc2)cc1OC (configuration not stated)	TMEM16A act -6.08
Cc1ccc2ncccc2c1[N+](=O)[O-]	none
Cc1cc(OCCCCN2C(=O)NC(C)(C)C2=O)ccc1[N+](=O)[O-]	ANO1 block 25
CCCc1cc(=O)[nH]c(SCC(=O)N2c3ccccc3NC(=O)C2(C)C)n1	none (no result: CHT inh, ANO1 block, CHT PAM)
CC1CCCC(C)N1C(=C(Cl)Cl)C(=C1SCCS1)[N+](=O)[O-] (configuration not stated)	TMEM16A act -15
Clc1ccc2[nH]c(-c3ccccc3)cc2c1	ANO1 block 25
O=C(CSc1nnc(C2CC2)n1C1CC1)Nc1cccc(Br)c1	none (no result: CHT inh, ANO1 block, CHT PAM)
Cc1ccc(S(=O)(=O)N2CCN(C(=O)CCOc3cc(C)ccc3C)CC2)cc1	TMEM16A act -44 (no result: CHT inh, ANO1 block, CHT PAM)
CCC(=O)Nc1ccc(C2=Nn3c(nnc3C(C)C)SC2)cc1	none
C=CCC[C@H](Cc1ccc(F)cc1)C(=O)OC[C@@H](NC(=O)[C@H](CC=C)CC(=O)NCCO)C(C)(C)C	none (no result: CHT inh, ANO1 block, CHT PAM)
COc1cccc(NC(=O)CN(C)CC(=O)c2c(C)[nH]c3ccccc23)c1	none (no result: CHT inh, ANO1 block, CHT PAM)
O=C(COC(=O)c1ccc[nH]c1=O)NC1CCCCCCC1	TMEM16A act -22
CCN(C(=O)Cn1cnc2ccccc2c1=O)C1CCS(=O)(=O)C1 (configuration not stated)	none
COc1ccc2c(c1)O/C(=C\c1ccccc1C)C2=O	none
CCC(=O)N1CCc2cc(OC)c(OC)cc2C1COc1ccc(F)cc1 (configuration not stated)	none
O=C(CSCc1c(Cl)cccc1Cl)NN=C1CCCC1	TMEM16A act -29
COc1ccc(C(=O)Nc2ccc(C)cn2)c(OC)c1	ANO1 block 100
COc1ccc(Nc2nc(-c3sc(NC(C)=O)nc3C)cs2)cc1	CHT inh -5.1 (no result: IDE cell activ, TMEM16A act)
O=C1CSC(=S)N1N=Cc1ccccc1O	none (no result: CHT inh, ANO1 block, IDE cell inh, CHT PAM)
COc1ccc(-c2nn(-c3ccccc3)cc2C(=O)NC2CC2)cc1	none (no result: CHT inh, ANO1 block, CHT PAM)
O=C(Cc1ccccc1F)Nc1nc(-c2ccc(F)cc2)cs1	ANO1 block 25
CC(C)(C)c1ccc(C(=O)c2c[nH]c(C(=O)O)c2)cc1	none
CC1CCCCN1C(=O)C1CCN(c2nc(-c3ccccc3)nc3c2CCC3)CC1 (configuration not stated)	none
CSCC(C)N1CCC(Oc2cccc(C(=O)NCc3ccccn3)c2)CC1 (configuration not stated)	CHT inh -17
S=c1[nH]nc(Cc2cccc3ccccc23)n1-c1ccccc1	TMEM16A act -7.2
OC(CN1c2ccccc2Sc2ccccc21)Cn1nnc2ccccc21 (configuration not stated)	ANO1 block 100
